# Measurements published in PubChem BioAssay (EPA / NIEHS).
# Inconclusive results are not listed. The source made the active and inactive calls. Rule for the calls, unless noted: active = hit-call score of the fitted dose curve at least 0.9, where 1 is the maximum; inactive = score below 0.9.
# What was measured:
# [1] = ACEA_ER_80hr: ACEA Biosciences xCELLigence Real-Time Cell Analysis on Estrogen Receptor Agonism for Proliferation (AID 2282667; active = hit-call score of the fitted dose curve at least 0.9, where 1 is the maximum); conditions: T47D proliferation, impedance (xCELLigence), 80 h
# Method in brief: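 Cell-growth kinetics were measured by impedance in T47D cells treated continuously with compound (top 100 uM final, 1:4 steps, 8 points). Activity at 80 h was scored as signal gain over the DMSO baseline.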
# [2] = APR_HepG2_CellCycleArrest_24hr: Apredica 24-hour HepG2 Assay for Cell Cycle Arrest (AID 2282905); conditions: imaging, actives raise or lower the signal;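 note: cell cycle arrest scored as ratio of 2N to 4N nuclear DNA content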
# Method in brief: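 HepG2, 24 hr dosing, 10-pt 0.39–200 uM in duplicate, 0.5% DMSO. Fixed 3.7% formaldehyde, permeabilized 0.5% Triton X-100, Hoechst 33342 2 ug/mL. Imaged 20x; nuclear DNA content quantified; bidirectional fit vs DMSO.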
# [3] = APR_HepG2_NuclearSize_24hr: Apredica 24-hour HepG2 Assay for Nuclear Size (AID 2282907); conditions: high-content imaging, actives raise or lower the signal
# Method in brief: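 HepG2, 24 hr dosing, 10-pt 0.39–200 uM, duplicates, 0.5% DMSO final; 3.7% formaldehyde fix, 0.5% Triton X-100; Hoechst 33342 nuclear stain; ArrayScan HCS, Cell Cycle analysis → nuclear size; bidirectional fit vs DMSO.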
# [4] = APR_HepG2_CellLoss_24hr: Apredica 24-hour HepG2 Assay for Cell Loss (AID 2282908); conditions: high-content imaging
# Method in brief: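 10-pt dose, 0.39–200 uM, n=2/plate; DMSO 0.5% v/v final as negative control. Fix 3.7% formaldehyde 30 min RT, permeabilize 0.5% Triton X-100, stain Hoechst 33342 2 ug/mL, image 20x. Nuclear count, bidirectional fit vs DMSO.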
# [5] = APR_HepG2_MicrotubuleCSK_24hr: Apredica 24-hour HepG2 Assay for Microtubule CSK Stabilty (AID 2282909); conditions: HepG2 microtubule cytoskeleton imaging, actives raise or lower the signal
# Method in brief: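 Human liver HepG2, 24 h dosing, 0.39–200 uM ×10 conc, dup, 0.5% DMSO. 3.7% formaldehyde fix, 0.5% Triton perm, anti-alpha-tubulin (1:200)/Cy5 secondary + Hoechst. HCS imaging, 6 fields/well; gain/loss fit vs DMSO.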
# [6] = APR_HepG2_MitoticArrest_24hr: Apredica 24-hour HepG2 Assay for Mitotic Arrest (AID 2282910); conditions: high-content imaging, actives raise or lower the signal
# Method in brief: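 HepG2 human liver cells were exposed to compounds at 0.39–200 uM (10 concentrations, duplicate) in 0.5% v/v DMSO for 24 hr, then fixed and immunostained for phospho-histone H3 with Hoechst 33342. Mitotic arrest came from HCS fluorescent imaging, fitted bidirectionally against DMSO.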
# [7] = APR_HepG2_MitoMembPot_24hr: Apredica 24-hour HepG2 Assay for Mitochondrial Membrane Potential (AID 2282911); conditions: imaging, actives raise or lower the signal
# Method in brief: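 Human hepatoma HepG2 cultures received ten compound concentrations up to 200 uM for 24 hr. Membrane-potential dye signal, captured by automated fluorescence microscopy, was scored for gain or loss against DMSO controls.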
# [8] = APR_HepG2_MitoMass_24hr: Apredica 24-hour HepG2 Assay for Mitochondrial Mass (AID 2282912); conditions: high-content imaging, actives raise or lower the signal
# Method in brief: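 Mitochondrial mass is read as MitoTracker Red fluorescence intensity from automated imaging, with bidirectional curve fitting relative to DMSO. HepG2 cells received compound (0.39–200 uM, 0.5% DMSO final) for 24 hr and were dye-loaded (250 nM, 30 min) before formaldehyde fixation.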
# [9] = APR_HepG2_p53Act_24hr: Apredica 24-hour HepG2 Assay for p53 Activation (AID 2282913); conditions: high-content imaging, actives raise or lower the signal;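 note: p53 protein immunofluorescence averaged per cell in HepG2 with Hoechst nuclei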
# Method in brief: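 Automated fluorescence imaging quantifies p53 immunostaining in HepG2 cells after a 24 hr exposure (0.39–200 uM, duplicate, 0.5% DMSO). Nuclei are located by Hoechst 33342 staining.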
# [10] = APR_HepG2_CellCycleArrest_72hr: Apredica 72-hour HepG2 Assay for Cell Cycle Arrest (AID 2282914); conditions: high-content imaging, actives raise or lower the signal
# Method in brief: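 Cell cycle arrest in HepG2 was scored from nuclear DNA content after 72 hr compound treatment (0.39–200 uM). Activity, either gain or loss, was fitted against the DMSO baseline.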
smiles,measurement,setting,value
COP(N)(=S)OC,outcome,[1],inactive
C=CC(=O)OCC(F)(F)C(F)F,outcome,[1],inactive
c1ccc(OP(Oc2ccccc2)Oc2ccccc2)cc1,outcome,[1],inactive
same,outcome,[2],inactive
same,outcome,[3],inactive
same,outcome,[4],inactive
same,outcome,[5],inactive
same,outcome,[6],inactive
same,outcome,[7],inactive
same,outcome,[8],inactive
same,outcome,[9],inactive
same,outcome,[10],inactive
FC(F)(F)c1ccc(Cl)cc1,outcome,[1],inactive
O=[N+]([O-])c1cc(Cl)ccc1Cl,outcome,[1],inactive
CC(O)C(F)(F)C(F)(F)F (centres undefined),outcome,[1],inactive
CCCCc1ccc(O)cc1,AC50,[1],10.5 µM (active)
OCC(F)(F)OC(F)(F)C(F)(F)OC(F)(F)C(F)(F)OC(F)(F)F,outcome,[1],inactive
CC(=O)CCc1ccc2c(c1)OCO2,outcome,[1],inactive
CCCCOCCOP(=O)(OCCOCCCC)OCCOCCCC,AC50,[1],10.5 µM (active)
O=NN1CCCC1,outcome,[1],inactive
C=CC(=O)OCC(CC)(COC(=O)C=C)COC(=O)C=C,outcome,[1],inactive
COC(N)=O,outcome,[1],inactive
CCCCC(CC)COC(=O)c1c(Br)c(Br)c(Br)c(Br)c1C(=O)OCC(CC)CCCC (centres undefined),outcome,[1],inactive
O=S1(=O)OCC2C(CO1)C1(Cl)C(Cl)=C(Cl)C2(Cl)C1(Cl)Cl (centres undefined),AC50,[1],0.0213 µM (active)
O=C(O)C=CC(F)(C(F)(F)F)C(F)(F)F,outcome,[1],inactive
O=P1(N(CCCl)CCCl)NCCCO1 (centres undefined),AC50,[1],3.97 µM (active)
same,outcome,[2],inactive
same,outcome,[3],inactive
same,outcome,[4],inactive
same,outcome,[5],inactive
same,outcome,[6],inactive
same,outcome,[7],inactive
same,outcome,[8],inactive
same,outcome,[9],inactive
same,outcome,[10],inactive
CCOP(=S)(OCC)SCSCC,AC50,[1],19.7 µM (active)
same,AC50,[2],114 µM (active)
same,outcome,[3],inactive
same,outcome,[4],inactive
same,outcome,[5],inactive
same,outcome,[6],inactive
same,outcome,[7],inactive
same,outcome,[8],inactive
same,AC50,[10],111 µM (active)
CCOC(=O)c1ccccc1C(=O)OCC,outcome,[1],inactive
same,outcome,[2],inactive
same,outcome,[3],inactive
same,outcome,[4],inactive
same,outcome,[5],inactive
same,outcome,[6],inactive
same,outcome,[7],inactive
same,outcome,[8],inactive
same,outcome,[9],inactive
same,outcome,[10],inactive
